How the values were obtained:
[1] = molecular target: T1, Inhibitor of nuclear factor kappa-B kinase subunit epsilon (Homo sapiens) (UniProt Q14164); settings: at 1 µM;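 further: reported values are averaged percent inhibition figures against human IKKε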
T1 sequence (whole entry): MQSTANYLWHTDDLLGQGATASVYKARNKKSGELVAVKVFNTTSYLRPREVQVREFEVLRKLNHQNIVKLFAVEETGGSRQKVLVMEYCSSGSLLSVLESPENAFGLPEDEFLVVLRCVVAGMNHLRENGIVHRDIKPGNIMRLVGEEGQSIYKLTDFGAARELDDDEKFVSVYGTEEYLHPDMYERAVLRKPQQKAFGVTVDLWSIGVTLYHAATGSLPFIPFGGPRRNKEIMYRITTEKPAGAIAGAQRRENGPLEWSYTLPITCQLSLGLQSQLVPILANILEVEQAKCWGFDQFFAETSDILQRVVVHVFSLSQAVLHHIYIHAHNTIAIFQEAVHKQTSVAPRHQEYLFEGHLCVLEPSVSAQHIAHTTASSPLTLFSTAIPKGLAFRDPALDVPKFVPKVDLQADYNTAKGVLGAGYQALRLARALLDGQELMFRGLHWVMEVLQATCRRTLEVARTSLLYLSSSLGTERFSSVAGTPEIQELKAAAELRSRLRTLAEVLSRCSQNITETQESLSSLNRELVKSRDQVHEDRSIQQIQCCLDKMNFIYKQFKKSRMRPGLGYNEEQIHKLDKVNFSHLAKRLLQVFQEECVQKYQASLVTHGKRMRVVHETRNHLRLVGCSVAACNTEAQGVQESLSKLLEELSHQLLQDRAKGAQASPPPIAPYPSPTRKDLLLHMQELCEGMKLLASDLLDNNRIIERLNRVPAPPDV

[2] = molecular target: T2, Serine/threonine-protein kinase Nek1 (Homo sapiens) (UniProt Q96PY6); settings: at 0.1 µM
T2 sequence (whole entry): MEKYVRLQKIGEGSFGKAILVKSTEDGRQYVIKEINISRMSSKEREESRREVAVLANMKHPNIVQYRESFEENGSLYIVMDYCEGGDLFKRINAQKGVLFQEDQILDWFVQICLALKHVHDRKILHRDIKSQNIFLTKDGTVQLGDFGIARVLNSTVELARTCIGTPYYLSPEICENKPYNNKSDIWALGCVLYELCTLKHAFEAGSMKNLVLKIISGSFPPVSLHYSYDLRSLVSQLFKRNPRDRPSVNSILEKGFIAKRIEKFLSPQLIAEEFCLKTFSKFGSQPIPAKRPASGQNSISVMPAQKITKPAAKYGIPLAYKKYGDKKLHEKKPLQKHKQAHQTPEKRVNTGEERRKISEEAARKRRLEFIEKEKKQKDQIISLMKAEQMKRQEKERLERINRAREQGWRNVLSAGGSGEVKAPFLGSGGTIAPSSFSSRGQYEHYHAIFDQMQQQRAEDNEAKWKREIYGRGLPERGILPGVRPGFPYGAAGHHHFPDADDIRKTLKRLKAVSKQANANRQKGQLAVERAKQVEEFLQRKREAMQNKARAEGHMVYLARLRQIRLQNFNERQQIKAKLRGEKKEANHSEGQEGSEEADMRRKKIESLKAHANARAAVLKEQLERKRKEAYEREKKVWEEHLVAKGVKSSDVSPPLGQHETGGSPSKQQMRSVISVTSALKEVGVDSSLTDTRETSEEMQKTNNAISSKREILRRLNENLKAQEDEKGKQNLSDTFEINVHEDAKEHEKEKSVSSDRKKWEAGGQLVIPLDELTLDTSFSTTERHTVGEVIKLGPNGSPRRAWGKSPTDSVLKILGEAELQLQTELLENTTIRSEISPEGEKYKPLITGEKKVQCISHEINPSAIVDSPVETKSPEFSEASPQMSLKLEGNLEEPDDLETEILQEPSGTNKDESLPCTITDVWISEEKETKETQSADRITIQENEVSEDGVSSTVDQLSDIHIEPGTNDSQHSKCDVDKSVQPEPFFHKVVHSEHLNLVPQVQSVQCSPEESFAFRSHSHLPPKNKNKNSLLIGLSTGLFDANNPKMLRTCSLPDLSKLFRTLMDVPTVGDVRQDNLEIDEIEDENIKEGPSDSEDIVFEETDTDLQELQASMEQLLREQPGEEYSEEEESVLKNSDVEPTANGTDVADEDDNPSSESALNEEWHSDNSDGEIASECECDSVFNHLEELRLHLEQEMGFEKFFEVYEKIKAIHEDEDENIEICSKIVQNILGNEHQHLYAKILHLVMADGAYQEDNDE

[3] = molecular target: T2, Serine/threonine-protein kinase Nek1 (Homo sapiens); settings: at 1 µM
[4] = molecular target: T3, Serine/threonine-protein kinase Nek2 (Homo sapiens) (UniProt P51955); settings: at 0.1 µM
T3 sequence (whole entry): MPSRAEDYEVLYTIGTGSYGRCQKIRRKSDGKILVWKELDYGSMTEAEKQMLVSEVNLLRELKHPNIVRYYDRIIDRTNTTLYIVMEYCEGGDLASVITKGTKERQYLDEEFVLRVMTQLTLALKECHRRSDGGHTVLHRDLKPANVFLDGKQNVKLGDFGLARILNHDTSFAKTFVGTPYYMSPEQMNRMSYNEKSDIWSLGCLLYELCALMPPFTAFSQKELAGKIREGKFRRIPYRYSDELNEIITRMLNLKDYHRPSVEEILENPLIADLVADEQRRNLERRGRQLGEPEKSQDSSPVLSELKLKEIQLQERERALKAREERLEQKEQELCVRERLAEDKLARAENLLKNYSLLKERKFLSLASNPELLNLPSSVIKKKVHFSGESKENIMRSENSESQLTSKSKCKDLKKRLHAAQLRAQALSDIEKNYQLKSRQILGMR

[5] = molecular target: T3, Serine/threonine-protein kinase Nek2 (Homo sapiens); settings: at 1 µM
[6] = molecular target: Serine/threonine-protein kinase Nek6 (Homo sapiens) (UniProt Q9HC98); settings: at 0.1 µM
[7] = molecular target: Serine/threonine-protein kinase Nek6 (Homo sapiens) (UniProt Q9HC98); settings: at 1 µM
[8] = molecular target: Serine/threonine-protein kinase Nek7 (Homo sapiens) (UniProt Q8TDX7); settings: at 0.1 µM
[9] = molecular target: Serine/threonine-protein kinase Nek7 (Homo sapiens) (UniProt Q8TDX7); settings: at 1 µM
[10] = molecular target: T4, Serine/threonine-protein kinase Nek9 (Homo sapiens) (UniProt Q8TD19); settings: at 0.1 µM
T4 sequence (whole entry): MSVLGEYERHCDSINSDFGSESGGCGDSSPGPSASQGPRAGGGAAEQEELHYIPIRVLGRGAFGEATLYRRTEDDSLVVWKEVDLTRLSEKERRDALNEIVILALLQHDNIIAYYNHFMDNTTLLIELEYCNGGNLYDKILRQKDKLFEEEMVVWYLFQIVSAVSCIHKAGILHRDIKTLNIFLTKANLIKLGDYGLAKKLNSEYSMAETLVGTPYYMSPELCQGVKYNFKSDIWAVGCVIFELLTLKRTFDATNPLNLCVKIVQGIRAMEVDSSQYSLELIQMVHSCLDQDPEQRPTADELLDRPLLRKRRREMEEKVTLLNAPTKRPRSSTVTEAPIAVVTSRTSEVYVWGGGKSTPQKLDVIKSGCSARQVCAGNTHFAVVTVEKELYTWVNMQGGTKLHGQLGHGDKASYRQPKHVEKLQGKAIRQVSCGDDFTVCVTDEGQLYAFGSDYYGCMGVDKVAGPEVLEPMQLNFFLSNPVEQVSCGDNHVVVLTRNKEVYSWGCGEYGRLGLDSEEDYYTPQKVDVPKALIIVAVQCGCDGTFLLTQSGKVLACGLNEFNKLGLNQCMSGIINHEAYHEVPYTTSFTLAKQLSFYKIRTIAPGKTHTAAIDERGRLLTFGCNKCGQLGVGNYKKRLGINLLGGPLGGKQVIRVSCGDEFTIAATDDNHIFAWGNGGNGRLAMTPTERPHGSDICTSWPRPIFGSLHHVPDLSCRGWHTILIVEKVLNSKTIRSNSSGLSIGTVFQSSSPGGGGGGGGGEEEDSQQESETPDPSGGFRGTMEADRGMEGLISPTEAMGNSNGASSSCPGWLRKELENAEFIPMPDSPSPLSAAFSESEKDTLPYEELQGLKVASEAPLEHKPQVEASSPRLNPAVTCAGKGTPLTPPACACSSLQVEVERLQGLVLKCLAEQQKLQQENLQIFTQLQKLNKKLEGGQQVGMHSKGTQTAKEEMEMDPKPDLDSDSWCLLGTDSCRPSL

[11] = molecular target: T4, Serine/threonine-protein kinase Nek9 (Homo sapiens); settings: at 1 µM
[12] = molecular target: Serine/threonine-protein kinase PLK1 (Homo sapiens) (UniProt P53350); settings: at 0.1 µM
[13] = molecular target: Serine/threonine-protein kinase PLK1 (Homo sapiens) (UniProt P53350); settings: at 1 µM
[14] = molecular target: T5, Dual specificity protein kinase TTK (Homo sapiens) (UniProt P33981); settings: at 0.1 µM
T5 sequence (whole entry): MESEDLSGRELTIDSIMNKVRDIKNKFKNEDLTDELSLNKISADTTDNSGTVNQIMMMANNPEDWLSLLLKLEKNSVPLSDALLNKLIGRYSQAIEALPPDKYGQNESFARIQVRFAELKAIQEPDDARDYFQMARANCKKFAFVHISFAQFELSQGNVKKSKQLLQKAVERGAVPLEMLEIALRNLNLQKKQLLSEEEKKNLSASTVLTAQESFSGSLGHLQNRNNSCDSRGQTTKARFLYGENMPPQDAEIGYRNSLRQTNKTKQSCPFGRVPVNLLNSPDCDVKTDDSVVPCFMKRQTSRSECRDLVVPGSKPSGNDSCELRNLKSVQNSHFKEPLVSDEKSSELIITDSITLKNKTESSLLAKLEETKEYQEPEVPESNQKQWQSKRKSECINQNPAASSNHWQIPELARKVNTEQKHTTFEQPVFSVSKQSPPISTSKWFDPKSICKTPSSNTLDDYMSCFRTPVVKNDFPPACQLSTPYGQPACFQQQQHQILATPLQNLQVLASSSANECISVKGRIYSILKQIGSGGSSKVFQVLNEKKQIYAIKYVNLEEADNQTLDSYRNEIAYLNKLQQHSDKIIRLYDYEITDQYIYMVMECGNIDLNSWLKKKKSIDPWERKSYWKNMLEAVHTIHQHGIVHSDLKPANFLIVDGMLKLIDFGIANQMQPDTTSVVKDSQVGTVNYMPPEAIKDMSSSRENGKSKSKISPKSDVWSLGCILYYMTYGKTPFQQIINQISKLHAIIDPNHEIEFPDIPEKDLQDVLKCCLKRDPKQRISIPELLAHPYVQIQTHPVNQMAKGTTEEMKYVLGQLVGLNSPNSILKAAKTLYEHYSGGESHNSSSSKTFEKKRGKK

[15] = system: T6, Receptor-type tyrosine-protein kinase FLT3 (Homo sapiens), P36888 [D835Y]; settings: at 1 µM
T6 sequence (whole entry): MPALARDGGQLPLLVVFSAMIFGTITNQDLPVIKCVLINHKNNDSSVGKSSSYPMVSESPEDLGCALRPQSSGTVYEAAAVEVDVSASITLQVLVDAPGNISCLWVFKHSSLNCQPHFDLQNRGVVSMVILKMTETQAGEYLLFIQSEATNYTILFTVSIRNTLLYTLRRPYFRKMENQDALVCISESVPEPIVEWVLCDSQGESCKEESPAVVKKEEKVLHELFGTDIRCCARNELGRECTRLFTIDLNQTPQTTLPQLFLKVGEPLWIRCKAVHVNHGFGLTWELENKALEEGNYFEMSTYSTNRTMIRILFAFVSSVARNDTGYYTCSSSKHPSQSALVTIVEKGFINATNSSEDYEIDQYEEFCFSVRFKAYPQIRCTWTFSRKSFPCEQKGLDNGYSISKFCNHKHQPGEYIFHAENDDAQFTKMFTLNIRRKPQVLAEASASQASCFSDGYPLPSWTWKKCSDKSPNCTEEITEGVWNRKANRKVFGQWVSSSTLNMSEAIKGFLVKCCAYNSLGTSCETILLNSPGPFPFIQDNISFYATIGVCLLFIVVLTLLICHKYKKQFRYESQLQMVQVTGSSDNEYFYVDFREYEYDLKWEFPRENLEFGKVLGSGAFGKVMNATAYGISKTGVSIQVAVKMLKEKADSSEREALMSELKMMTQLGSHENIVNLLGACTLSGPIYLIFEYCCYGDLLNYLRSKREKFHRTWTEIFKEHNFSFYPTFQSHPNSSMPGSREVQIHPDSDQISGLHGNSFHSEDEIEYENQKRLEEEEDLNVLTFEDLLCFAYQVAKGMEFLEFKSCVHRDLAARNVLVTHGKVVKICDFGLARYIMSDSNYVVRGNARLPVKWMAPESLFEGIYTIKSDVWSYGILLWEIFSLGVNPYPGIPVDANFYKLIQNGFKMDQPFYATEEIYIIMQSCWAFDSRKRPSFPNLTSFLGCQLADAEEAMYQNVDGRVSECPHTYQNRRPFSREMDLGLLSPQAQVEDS

[16] = molecular target: Vascular endothelial growth factor receptor 3 (Homo sapiens) (UniProt P35916); settings: at 0.1 µM
[17] = molecular target: Vascular endothelial growth factor receptor 3 (Homo sapiens) (UniProt P35916); settings: at 1 µM
[18] = molecular target: Macrophage colony-stimulating factor 1 receptor (Homo sapiens) (UniProt P07333); settings: at 0.1 µM
[19] = molecular target: Macrophage colony-stimulating factor 1 receptor (Homo sapiens) (UniProt P07333); settings: at 1 µM
[20] = molecular target: Tyrosine-protein kinase Fyn (Homo sapiens) (UniProt P06241); settings: at 0.1 µM
Chain of Tyrosine-protein kinase Fyn (Homo sapiens) (P06241 2-537 limits assumed): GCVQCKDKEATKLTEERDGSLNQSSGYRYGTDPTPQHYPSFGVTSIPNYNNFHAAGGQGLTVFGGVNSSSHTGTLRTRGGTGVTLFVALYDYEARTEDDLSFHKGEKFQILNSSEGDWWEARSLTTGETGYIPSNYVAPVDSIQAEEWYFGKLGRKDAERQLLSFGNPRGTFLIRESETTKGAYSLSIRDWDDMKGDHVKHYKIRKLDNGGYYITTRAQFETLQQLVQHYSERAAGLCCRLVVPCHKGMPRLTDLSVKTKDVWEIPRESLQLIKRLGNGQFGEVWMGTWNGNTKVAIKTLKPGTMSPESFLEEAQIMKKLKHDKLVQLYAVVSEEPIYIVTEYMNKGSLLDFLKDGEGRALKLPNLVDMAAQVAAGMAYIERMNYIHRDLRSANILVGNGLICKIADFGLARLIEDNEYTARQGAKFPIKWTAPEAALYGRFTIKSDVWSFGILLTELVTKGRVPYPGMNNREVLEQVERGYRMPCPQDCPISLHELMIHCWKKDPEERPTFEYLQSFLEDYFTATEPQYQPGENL

Chain of Vascular endothelial growth factor receptor 3 (Homo sapiens) (P35916 whole entry): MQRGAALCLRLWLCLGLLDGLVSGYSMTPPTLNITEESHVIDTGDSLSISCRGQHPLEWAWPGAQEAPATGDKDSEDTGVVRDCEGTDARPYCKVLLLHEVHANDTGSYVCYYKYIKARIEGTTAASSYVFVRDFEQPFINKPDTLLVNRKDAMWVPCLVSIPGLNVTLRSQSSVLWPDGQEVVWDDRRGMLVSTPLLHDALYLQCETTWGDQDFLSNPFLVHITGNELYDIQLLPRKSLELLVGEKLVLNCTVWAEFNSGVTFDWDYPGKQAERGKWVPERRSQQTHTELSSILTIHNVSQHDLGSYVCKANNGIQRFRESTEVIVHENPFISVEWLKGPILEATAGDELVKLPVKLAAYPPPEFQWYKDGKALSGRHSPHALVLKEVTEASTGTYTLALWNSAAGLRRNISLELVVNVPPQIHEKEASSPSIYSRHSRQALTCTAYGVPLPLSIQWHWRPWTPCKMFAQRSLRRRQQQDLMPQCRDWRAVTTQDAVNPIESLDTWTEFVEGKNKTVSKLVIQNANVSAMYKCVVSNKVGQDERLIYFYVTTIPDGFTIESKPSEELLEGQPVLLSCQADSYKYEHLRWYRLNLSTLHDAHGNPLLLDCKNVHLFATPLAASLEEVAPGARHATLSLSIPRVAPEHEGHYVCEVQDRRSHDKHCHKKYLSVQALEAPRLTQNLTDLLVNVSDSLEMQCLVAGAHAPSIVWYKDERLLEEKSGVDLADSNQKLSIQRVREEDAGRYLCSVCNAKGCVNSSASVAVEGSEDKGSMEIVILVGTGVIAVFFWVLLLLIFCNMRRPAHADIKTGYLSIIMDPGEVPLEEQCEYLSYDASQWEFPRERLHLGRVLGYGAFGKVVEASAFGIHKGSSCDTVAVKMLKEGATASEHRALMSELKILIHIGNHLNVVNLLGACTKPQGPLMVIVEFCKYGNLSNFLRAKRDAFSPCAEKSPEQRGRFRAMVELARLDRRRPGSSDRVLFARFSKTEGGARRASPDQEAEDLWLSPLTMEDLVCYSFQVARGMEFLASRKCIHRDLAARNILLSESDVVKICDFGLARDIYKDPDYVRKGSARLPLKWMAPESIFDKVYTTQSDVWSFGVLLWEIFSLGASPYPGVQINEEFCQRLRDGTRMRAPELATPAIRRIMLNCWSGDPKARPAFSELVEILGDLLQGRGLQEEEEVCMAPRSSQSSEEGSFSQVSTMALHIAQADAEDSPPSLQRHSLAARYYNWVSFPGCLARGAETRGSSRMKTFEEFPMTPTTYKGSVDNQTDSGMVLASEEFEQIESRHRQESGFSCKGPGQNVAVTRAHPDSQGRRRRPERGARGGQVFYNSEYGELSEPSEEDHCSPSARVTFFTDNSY
Chain of Serine/threonine-protein kinase Nek7 (Homo sapiens) (Q8TDX7 whole entry, looked up): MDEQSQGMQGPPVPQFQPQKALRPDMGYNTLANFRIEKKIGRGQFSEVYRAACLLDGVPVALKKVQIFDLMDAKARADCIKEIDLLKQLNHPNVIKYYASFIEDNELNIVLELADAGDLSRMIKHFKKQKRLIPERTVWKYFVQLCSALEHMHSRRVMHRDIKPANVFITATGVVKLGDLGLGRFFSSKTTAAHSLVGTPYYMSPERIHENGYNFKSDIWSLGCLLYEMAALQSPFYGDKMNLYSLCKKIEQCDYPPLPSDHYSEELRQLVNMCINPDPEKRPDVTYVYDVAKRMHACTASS
Chain of Serine/threonine-protein kinase PLK1 (Homo sapiens) (P53350 whole entry): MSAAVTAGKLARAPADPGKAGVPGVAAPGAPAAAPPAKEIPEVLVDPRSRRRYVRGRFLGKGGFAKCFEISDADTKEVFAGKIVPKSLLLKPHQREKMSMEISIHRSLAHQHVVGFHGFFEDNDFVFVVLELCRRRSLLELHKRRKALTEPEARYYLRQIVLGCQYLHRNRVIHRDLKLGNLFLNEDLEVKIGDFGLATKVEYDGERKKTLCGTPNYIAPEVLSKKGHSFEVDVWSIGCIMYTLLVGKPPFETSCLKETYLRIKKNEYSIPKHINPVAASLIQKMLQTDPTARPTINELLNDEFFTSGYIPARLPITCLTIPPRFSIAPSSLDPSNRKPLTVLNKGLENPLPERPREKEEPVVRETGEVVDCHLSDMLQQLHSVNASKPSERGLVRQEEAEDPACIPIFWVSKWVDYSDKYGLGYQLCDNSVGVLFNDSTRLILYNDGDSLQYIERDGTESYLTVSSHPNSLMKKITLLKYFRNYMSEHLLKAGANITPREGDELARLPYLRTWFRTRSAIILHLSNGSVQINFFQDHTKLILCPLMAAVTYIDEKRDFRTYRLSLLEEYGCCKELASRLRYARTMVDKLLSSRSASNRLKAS
Chain of Macrophage colony-stimulating factor 1 receptor (Homo sapiens) (P07333 whole entry): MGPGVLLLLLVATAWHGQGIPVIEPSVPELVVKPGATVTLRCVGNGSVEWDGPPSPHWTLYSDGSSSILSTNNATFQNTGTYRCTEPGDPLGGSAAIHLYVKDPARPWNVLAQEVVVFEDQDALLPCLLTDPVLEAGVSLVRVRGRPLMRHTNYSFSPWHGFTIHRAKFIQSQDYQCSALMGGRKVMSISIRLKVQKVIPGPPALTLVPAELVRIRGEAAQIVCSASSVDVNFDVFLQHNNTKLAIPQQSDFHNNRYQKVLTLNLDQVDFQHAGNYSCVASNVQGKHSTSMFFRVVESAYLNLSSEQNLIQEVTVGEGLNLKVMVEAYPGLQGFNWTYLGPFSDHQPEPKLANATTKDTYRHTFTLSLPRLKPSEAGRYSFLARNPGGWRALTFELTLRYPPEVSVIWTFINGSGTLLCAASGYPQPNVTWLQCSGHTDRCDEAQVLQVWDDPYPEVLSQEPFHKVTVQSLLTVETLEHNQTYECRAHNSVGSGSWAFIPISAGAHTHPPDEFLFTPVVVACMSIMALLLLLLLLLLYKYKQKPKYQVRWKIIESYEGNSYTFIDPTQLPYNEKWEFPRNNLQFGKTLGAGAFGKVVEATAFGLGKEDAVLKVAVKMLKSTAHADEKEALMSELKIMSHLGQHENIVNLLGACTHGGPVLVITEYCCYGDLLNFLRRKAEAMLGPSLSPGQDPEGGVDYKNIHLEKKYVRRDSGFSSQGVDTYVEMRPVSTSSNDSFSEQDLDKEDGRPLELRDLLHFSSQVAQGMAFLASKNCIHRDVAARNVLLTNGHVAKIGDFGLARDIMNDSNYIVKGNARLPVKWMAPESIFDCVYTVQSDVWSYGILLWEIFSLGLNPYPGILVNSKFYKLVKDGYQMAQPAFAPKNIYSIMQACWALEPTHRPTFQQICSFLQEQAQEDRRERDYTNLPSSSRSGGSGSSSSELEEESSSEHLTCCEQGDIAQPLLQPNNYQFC
Chain of Serine/threonine-protein kinase Nek6 (Homo sapiens) (Q9HC98 whole entry): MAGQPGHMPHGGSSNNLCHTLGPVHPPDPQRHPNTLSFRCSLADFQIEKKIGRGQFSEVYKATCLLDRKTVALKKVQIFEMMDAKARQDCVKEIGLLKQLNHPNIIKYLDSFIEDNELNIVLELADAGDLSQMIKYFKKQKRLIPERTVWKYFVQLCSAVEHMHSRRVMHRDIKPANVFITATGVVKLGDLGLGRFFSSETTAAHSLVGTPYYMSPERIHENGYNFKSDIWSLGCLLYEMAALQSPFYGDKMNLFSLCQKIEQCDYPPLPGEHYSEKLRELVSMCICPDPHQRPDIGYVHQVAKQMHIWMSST

Row | Structure (SMILES) | inhibition [1] | inhibition [2] | inhibition [3] | inhibition [4] | inhibition [5] | inhibition [6] | inhibition [7] | inhibition [8] | inhibition [9] | inhibition [10] | inhibition [11] | inhibition [12] | inhibition [13] | inhibition [14] | inhibition [15] | inhibition [16] | inhibition [17] | inhibition [18] | inhibition [19] | inhibition [20]
1 | Fc1ccc(-c2cc(-c3c[nH]nc3-c3ccccn3)ccn2)cc1 | 7.34% | 2.81% | 0.44% | 4.38% | 3.61% | 4.06% | 7.77% | 6.08% | 4.43% | 7.41% | 12.6% | 3.3% | 3.1% | 11.3% | 0.71% | -1.38% | 1.05% | 0.08% | 3.27% | 3.45%
2 | COc1ccc(-c2oc3ncnc(N)c3c2-c2ccc(NC(=O)Nc3cc(C(F)(F)F)ccc3F)cc2)cc1 | 9.69% | 5.73% | 16.9% | 5.08% | 7.47% | 2.43% | 3.73% | 3.58% | -1.9% | 6.04% | 39.3% | 5.59% | 4.48% | 8.85% | 47.1% | 47.4% | 98.4% | 21.9% | 90.2% | 8%
3 | c1ccc(-c2nc3n(c2-c2ccc4c(c2)OCO4)CCC3)nc1 | 1.63% | 2.25% | 1.34% | 2.03% | 3.36% | 1.4% | -0.68% | 4.7% | 3.16% | 4.73% | 0.13% | 1.59% | 1.37% | 4.41% | 4.03% | 13.3% | 15.8% | 4.57% | 1.74% | 1.85%

From ChEMBL document CHEMBL1961873, “Compounds: GSK PKIS; Assays: Nanosyn kinase panel” (2012)
